Source: PubChem BioAssay (NCI)
This is part of a sample that, as a whole, favours compounds with a hit. Of some 83,000 tested, about 20% had one in any assay.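 Values shown are percent growth following 48 h exposure of cells in 96-well plates to a single concentration of compound; below 10 was considered active.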 A number with no mark means an inactive call. Active and inactive are the calls of the source.

Columns and labels:
Test in all cases: NCI-60 one-dose screen, 48 h (100 = growth as untreated, 0 = no growth, -100 = all killed)
SR leukemia = conditions: 10 µM unless noted
RPMI-8226 leukemia = conditions: 10 µM unless noted
OVCAR-8 ovarian = conditions: 10 µM unless noted
OVCAR-5 ovarian = conditions: 10 µM unless noted
OVCAR-4 ovarian = conditions: 10 µM unless noted
SK-OV-3 ovarian = conditions: 10 µM unless noted
IGROV1 ovarian = conditions: 10 µM unless noted
OVCAR-3 ovarian = conditions: 10 µM unless noted
HS 578T breast = conditions: 10 µM
NCI/ADR-RES ovarian = conditions: 10 µM unless noted
T-47D breast = conditions: 10 µM unless noted
BT-549 breast = conditions: 10 µM unless noted
MDA-MB-435 melanoma = conditions: 10 µM unless noted
SW-620 colon = conditions: 10 µM unless noted
MCF7 breast = conditions: 10 µM unless noted
HCT-116 colon = conditions: 10 µM unless noted
HCC-2998 colon = conditions: 10 µM
KM12 colon = conditions: 10 µM unless noted

Row | SMILES | growth (SR leukemia) | growth (RPMI-8226 leukemia) | growth (OVCAR-8 ovarian) | growth (OVCAR-5 ovarian) | growth (OVCAR-4 ovarian) | growth (SK-OV-3 ovarian) | growth (IGROV1 ovarian) | growth (OVCAR-3 ovarian) | growth (HS 578T breast) | growth (NCI/ADR-RES ovarian) | growth (T-47D breast) | growth (BT-549 breast) | growth (MDA-MB-435 melanoma) | growth (SW-620 colon) | growth (MCF7 breast) | growth (HCT-116 colon) | growth (HCC-2998 colon) | growth (KM12 colon)
1 | CC1(O)CCC(Nc2cc(-c3ccc(C(F)(F)F)cc3)c(C#N)c3nc4ccccc4n23)CC1 (stereo not drawn) | 79.4% | 56.8% | 78.3% | 99% | 55.2% | 68.6% | 79.3% | 81.4% | 74.4% | 61.8% | 53% | 38.2% | 64.7% | 90.5% | 43.9% | 53.6% | 86.5% | 68.7%
2 | Clc1ccc2c(NCCCNCc3ccc4c(c3)OCO4)ccnc2c1 | -22.9% (active) | 22% | 30.7% | 85.8% | 59.1% | 71.2% | 57.3% | 63.7% | 78.9% | 74.3% | -0.471% (active) | 51.5% | -34.6% (active) | 28.9% | 31.5% | 36.5% | 5.99% (active) | 65.4%
3 | N#Cc1cc2[nH]c3ccc(OC(F)(F)F)cc3c2oc1=O | 26.2% | 89.1% | 86.8% | 118% | 73.7% | 62.5% | 78.9% | 67.1% | 86.2% | 70.9% | 61.2% | 76.5% | 12.7% | 71.6% | 81.4% | 81.2% | 83.3% | 80.2%
4 | O=C(Cn1c(=O)ccn(CCCCCCCCOc2ccc(Br)cc2)c1=O)Nc1ccc(Oc2ccc(Cl)cc2)cc1 | 28.7% | 34.2% | 63.9% | 108% | 53.4% | 65.3% | 77.2% | 83.7% | 81.8% | 42.7% | 37.8% | 54.1% | 65.6% | 73% | 41.3% | 46.5% | 75.5% | 61.7%
5 | COc1cc(NCCN(CC(C)C)CC(C)C)c2ncc(C)cc2c1 | 76.3% | 62.6% | 68.7% | 111% | 34.6% | 88.8% | 76.5% | 1.71% (active) | 100% | 76.5% | 20.3% | 88.7% | -76.4% (active) | 68.1% | 2.66% (active) | 31.8% | 85.6% | 68.6%
6 | COC(=O)C1CCc2sc3ncnc(Nc4cn[nH]c4C(=O)Nc4ccc(CN5CCN(C)CC5)cc4)c3c21 (stereo not drawn) | -25.7% (active) | 8.36% (active) | 16.6% | -2.74% (active) | 23.5% | 6.43% (active) | 4.94% (active) | 11.4% | -3.1% (active) | 54.4% | 17.8% | -0.677% (active) | 22.3% | -10.9% (active) | 4.8% (active) | 3.34% (active) | 27.2% | 9.84% (active)
7 | CCN1CCN(c2cc(C)nc(N(CCCNc3ccnc4cc(Cl)ccc34)Cc3ccc4c(c3)OCO4)n2)CC1 | -40.3% (active) | -49.6% (active) | 9.03% (active) | 50.2% | 27.7% | 72.1% | 5.03% (active) | -26.9% (active) | -27.1% (active) | 14.2% | -51.8% (active) | -42.6% (active) | -73.7% (active) | -3.47% (active) | 4.2% (active) | 2.67% (active) | -42.3% (active) | 29.8%
8 | Cc1cc(N2CCOCC2)nc(N(CCNc2ccnc3cc(Cl)ccc23)Cc2cccs2)n1 | -13% (active) | -11.9% (active) | 8.53% (active) | 83.2% | 14.2% | 61.5% | 35.1% | -73.9% (active) | 5.37% (active) | 34.1% | -29.6% (active) | -16.3% (active) | -1.4% (active) | 19.5% | 18.2% | -25.1% (active) | -12.7% (active) | 26.4%
9 | COc1ccc(-c2nc(N)ncc2Oc2ccccc2OC)c(O)c1 | 27.9% | 25.7% | 35.6% | 60.2% | 75.7% | 24.8% | 48.7% | -4.77% (active) | 36.2% | 17.9% | 35.5% | 36% | -16.6% (active) | 20.6% | 23.4% | 15.9% | 50.6% | 29.5%
10 | C=C1[C@@H](O)C[C@H]2C(C)(C)C[C@H](Cl)C[C@]2(C)[C@H]1C[C@H](O)[C@H]1CC(=O)NC1=O | 7.18% (active) | -0.0704% (active) | -18% (active) | -10.8% (active) | -36.3% (active) | -29.7% (active) | -15.4% (active) | -27.4% (active) | -15.7% (active) | -2.98% (active) | -20.3% (active) | -24.1% (active) | -44.6% (active) | -1.83% (active) | -18.8% (active) | -28.8% (active) | -44.9% (active) | -18% (active)
11 | CCc1nc2cc(/C=C/C(=O)NO)c(F)cc2c(=O)n1CCc1ccccc1 | 8.11% (active) | 12% | 6.53% (active) | 25.4% | 11% | -4.18% (active) | 26.1% | 5.14% (active) | 54% | -11.3% (active) | -0.665% (active) | 15.7% | 18.2% | 18.4% | 12.3% | 5.15% (active) | 37.3% | 15.5%
12 | O=C(Cn1cncn1)Nc1ccc(-c2nc3ccccc3s2)cc1 | 83.8% | 83.3% | 94.6% | 115% | 80.6% | 99.9% | 92.4% | 91% | 103% | 102% | 64.9% | 91.5% | 105% | 106% | 36.1% | 95.4% | 93.9% | 98.2%
13 | COc1cnc2c(c1)C(=O)c1c-2n(CCCN2CCC(O)CC2)c(=O)c2cc(Cl)ccc12 | -16.9% (active) | 8.25% (active) | 46.1% | 101% | 70% | 27.8% | 55.6% | 80.9% | 86.7% | 28.3% | 42.8% | 46.9% | 76.1% | -32.1% (active) | 0.872% (active) | -60% (active) | 51.5% | 45%
14 | COc1cc2cc(NCc3ccc(Cl)cc3)nc(C)c2cc1OC | 18.7% | 14.3% | 40.9% | 41.2% | 82.3% | 68% | 43% | 49.4% | 70.5% | 33.6% | 47.1% | 30.8% | 10.9% | 19.3% | 51.8% | 8.8% (active) | 27.2% | 37.2%
15 | CNC(=O)c1cnc(C)nc1-c1cc(C(C)(C)C)c(O)c(C(C)(C)C)c1 | 85% | 77.8% | 105% | 102% | 89.7% | 97.5% | 103% | 116% | 106% | 110% | 99.3% | 101% | 98.5% | 112% | 93.4% | 96.3% | 127% | 96.4%
16 | O=C(c1ccccc1)C(c1ccccc1)N1CCOCC1 (stereo not drawn) | 95.6% | 101% | 105% | 105% | 108% | 105% | 104% | 101% | 97% | 98.6% | 98.8% | 110% | 109% | 103% | 98.3% | 102% | 102% | 99.1%
